In all, about 5,500 compounds went through this assay and about 2,000 (36%) were called active. Another 18% or so got no clear call; they are omitted. Rule as the data show it: active = normalized growth mostly below about 0.91 (no sharp cut-off); inconclusive = no clear call, values can overlap the other calls; inactive = mostly above about 0.92. This is one part of the list.
Assay: chemical genetic growth profiling, strain panel (AID 1159580);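 also: tested at 20 µM; growth read once vehicle control cultures reached saturation at 30 °C; 1 = growth at the plate median or of vehicle wells; lower values mean less growth of the strain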
Conditions: S. cerevisiae deletion strains, growth OD

Measured: normalized growth

O=C(O)c1ccccc1-c1c2cc(I)c(=O)c(I)c-2oc2c(I)c(O)c(I)cc12
inactive: locus YHR030C, strain SLT2, stronger effect = lower value 0.991 | locus YHR079C, strain IRE1, stronger effect = lower value 1 | locus YJL095W, strain BCK1, stronger effect = lower value 0.992 | locus YJR066W, strain TOR1, stronger effect = lower value 0.903 | locus YLR113W, strain HOG1, stronger effect = lower value 0.942 | locus YNL183C, strain NPR1, stronger effect = lower value 0.93 | locus YOR231W, strain MKK1, stronger effect = lower value 1.02 | locus YPL256C, strain CLN2, stronger effect = lower value 1.01
